Screening data as filed in PubChem.
Shown are actives, neighbours in structure and some others; about 31% of the full set was active somewhere.
CYP2C19 activ: human CYP2C19 activators, primary screen, biochemical, luminescence; recombinant CYP2C19, luciferin-H EGE luminescence; hits give high values; 0 = fully inhibited enzyme, 1 = untreated enzyme; activation factor at 5 µM; 96,000 tested, under 10 active; AID 1025, 2008;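 active = activation factor of at least 2 at 5 µM in the primary screen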;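 also: 0 = wells with 2.5 mM tranylcypromine and 1 = vehicle-only wells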
Target sequence (P33261 whole entry, looked up): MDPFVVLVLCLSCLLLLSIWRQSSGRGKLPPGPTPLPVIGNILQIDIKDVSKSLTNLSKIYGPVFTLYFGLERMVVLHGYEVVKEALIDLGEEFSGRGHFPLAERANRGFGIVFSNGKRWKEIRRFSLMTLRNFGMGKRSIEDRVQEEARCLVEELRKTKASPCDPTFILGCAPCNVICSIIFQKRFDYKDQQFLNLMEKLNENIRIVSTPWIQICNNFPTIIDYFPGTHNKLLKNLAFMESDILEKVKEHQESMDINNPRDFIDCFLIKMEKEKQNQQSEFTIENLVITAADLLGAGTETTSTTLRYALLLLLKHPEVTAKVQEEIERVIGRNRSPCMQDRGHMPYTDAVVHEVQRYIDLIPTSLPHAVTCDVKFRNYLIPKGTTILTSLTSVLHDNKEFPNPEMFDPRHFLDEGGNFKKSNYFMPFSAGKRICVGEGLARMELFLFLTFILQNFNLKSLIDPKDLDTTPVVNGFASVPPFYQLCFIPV
PLAP act: PLAP enzyme activators, biochemical, luminescence, HTS | Alkaline phosphatase, placental type (Homo sapiens), P05187 | hit rate 1.2% among 96,000 | purified PLAP enzyme, luminescent substrate read-out; hits give high values | activation fold at 20 µM | AID 696, 2007; in the data active = activation fold above about 2
CYP2C9 inh: blockers of cytochrome P450 2C9 activity – biochemical, luminescence, ADME assay, primary screen; CYP2C9 Supersomes, luciferin-H conversion; inhibition, % at 5 µM; AID 777, 2007; hit rate 20% among 96,000;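 active = blocking of liver enzyme CYP2C9 beyond about 50% at 5 µM, limit read from the data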
CYP2C9 activ: human CYP2C9 activators, primary screen, biochemical, luminescence. Cytochrome P450 2C9 (Homo sapiens), P11712. recombinant CYP2C9, luciferin-H conversion; hits give high values; factor 1 = untreated enzyme, 0 = blocked. activation factor at 5 µM. hit rate 1.4% among 96,000. AID 1024, 2008;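 active = activation factor of 2 or more for CYP2C9 at a 5 µM dose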;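 also: 0 = sulfaphenazole-blocked wells and 1 = vehicle-only wells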
CYP2C19 inhib: blockers of cytochrome P450 2C19 activity – biochemical, luminescence, ADME assay, primary screen. P33261. CYP2C19 Supersomes, luciferin-H EGE luminescence, 30 min. inhibition, % at 5 µM. hit rate 21% among 96,000;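 active = CYP2C19 inhibition above a set limit at 5 µM in the primary screen, cut at about 50% in these data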;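 also: plate controls were negative control wells for no effect and 2.5 mM tranylcypromine positive control for full effect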
* marks the source's active call; other numbers are inactive results.

SMILES | CYP2C19 activ | PLAP act | CYP2C9 inh | CYP2C9 activ | CYP2C19 inhib
CCOc1ccc(NC(=O)Nc2cccs2)cc1 | 0.6 | 0.8 | 30 | 0.7 | 36
CCn1c(SCC(=O)N2c3ccccc3Sc3ccccc32)nnc1-c1ccco1 | 0.1 | 1 | 83* | 0.2 | 89*
O=C(NC(=S)Nc1ccc2[nH]ncc2c1)c1ccccc1 | 0 | 1.4 | 95* | 0 | 99*
COCCn1c(SCC(=O)Nc2cc(C)cc(C)c2)nnc1C(C)C | 0.4 | 1.4 | 21 | 0.8 | 61*
c1ccc(N2CCN(c3nc(NCc4ccco4)c4ccccc4n3)CC2)cc1 | 0 | 1.1 | 91* | 0.1 | 96*
COC(=O)C1=C(C(=O)OC)SC2(S1)C(C(=O)OC)=C(C(=O)OC)SC1=C2c2cc(C)ccc2NC1(C)C | 0.2 | 1.7 | 87* | 0.1 | 82*
COc1ccc(/C=N\NC(=O)COc2ccccc2Cl)cc1Cn1nc(C)cc1C | 0.9 | 1 | 20 | 0.8 | 8
COc1cccc(-c2nnc(SCC(=O)Nc3ccc(S(N)(=O)=O)cc3)n2C)c1 | 1 | 1.4 | 38 | 0.6 | 3
COc1cc(CCC(=O)N2CCN(S(=O)(=O)c3ccc(C)c(C)c3)CC2)cc(OC)c1OC | 0.4 | 1.4 | 45 | 0.6 | 56*
Cc1cccc(N(CC(=O)NCc2ccc3c(c2)OCO3)C(=O)CCC(=O)Nc2ccccn2)c1C | 0.2 | 1.8 | 59* | 0.4 | 82*
Cc1cccc(NS(=O)(=O)c2cc(C(=O)OCC(=O)Nc3cc(C)on3)ccc2C)c1 | 0.5 | 1.3 | 84* | 0.2 | 48
O=C(COC(=O)C1(c2ccccc2F)CCCC1)N1CCN(C(=O)c2ccco2)CC1 | 1 | 1.5 | 5 | 1 | 1
Cc1ccc(CC2CC(=O)N(c3ccc(Cl)cn3)C2=O)cc1 (stereo not given) | 0.4 | 1 | 39 | 0.6 | 58*
CCCn1c(SCC(=O)NCCc2ccccc2)nnc1-c1cccnc1 | 1 | 1 | -13 | 1.1 | 4
CSc1ccc(S(=O)(=O)NCCSC(C)(C)C)cc1 | 0.1 | 0.6 | 5 | 1 | 86*
CCCCSc1nc2c(c(C(F)(F)F)c1C#N)CCC2 | 1 | 0.8 | 9 | 0.9 | 2
COC(=O)C1=C(C)NC(C)=C(C(=O)OC)C1c1cc2ccc(C)cc2[nH]c1=O | 0.6 | 1.3 | 18 | 0.8 | 40
Cc1ccc(CNC(=O)CN(C)S(=O)(=O)c2cccc3cccnc23)cc1 | 0.1 | 1.5 | 42 | 0.6 | 88*
Cc1c(C(=O)N(C)C)sc2nc(-c3ccccn3)[nH]c(=O)c12 | 1.2 | 2.9* | -8 | 1.1 | -16
COCCn1c(-c2cc(OC)c(OC)c(OC)c2)nc2nc3ccccc3nc21 | 1.1 | 1.1 | 9 | 0.9 | -7
Cc1ccsc1C(=O)OCc1csc(-c2ccccc2)n1 | 0.9 | 0.5 | -6 | 1.1 | 6
CC12CCC(C(=O)NCc3ccccc3)(OC1=O)C2(C)C (stereo not given) | 1.1 | 1.2 | -25 | 1.2 | -8
O=C(NC1CCCCC1)c1ccc(S(=O)(=O)NCc2ccco2)cc1 | 0.9 | 0.9 | 27 | 0.7 | 9
CCOc1nc(-c2ccc(Cl)cc2Cl)ccc1C#N | 0.6 | 0.9 | 1 | 1 | 40
Cc1cc(C(F)(F)F)nn1CC(=O)NNC(=S)Nc1cccc(Cl)c1 | 0.8 | 1.5 | 49 | 0.5 | 21
SMILES | CYP2C19 activ | PLAP act | CYP2C9 inh | CYP2C9 activ | CYP2C19 inhib
O=C(Cc1cccs1)Nc1ccc(N2CCOCC2)cc1 | 0.7 | 1.1 | 14 | 0.9 | 30
O=C(Nc1ccccc1)N1CCN2C(=O)c3ccccc3C12c1ccccc1 (stereo not given) | 0.1 | 1.8 | 96* | 0 | 93*
CS(=O)(=O)N1CCN(C(=O)c2ccc(F)cc2)CC1 | 1.1 | 0.9 | -24 | 1.2 | -8
CCn1c(=O)n(CCc2ccccc2)c(=O)c2c3c(sc21)CCCC3 | 1 | 0.8 | -9 | 1.1 | -2
COCC(C)NS(=O)(=O)c1ccc(OC)cc1 (stereo not given) | 0.4 | 1 | -21 | 1.2 | 61*
COc1ccc(C(O)CNc2ccc(C)cc2)cc1 (stereo not given) | 0.1 | 0.9 | 16 | 0.8 | 92*
O=C(Cn1c(C2CC2)nc2ccccc2c1=O)Nc1ccc(Br)cc1 | 0.4 | 0.9 | 51* | 0.5 | 56*
COC(=O)c1cc(COC(=O)c2ccc(OC)c(S(=O)(=O)N3CCCC3)c2)oc1C | 0 | 1.8 | 97* | 0 | 98*
Cc1ccc(SCc2nc(-c3ccncc3)no2)cc1 | 0 | 1.2 | 91* | 0.1 | 99*
O=C(NNC(=O)c1cc(-c2ccc(Cl)c(Cl)c2)nc2ccccc12)Nc1ccccc1 | 0.8 | 1 | 33 | 0.7 | 18
O=C(Nc1ccc(S(=O)(=O)NCc2ccco2)cc1)c1ccncc1 | 0.1 | 0.6 | 98* | 0 | 94*
Cc1cc(NC(=O)Cc2ccccc2)nc2c1c(=O)oc1ccccc12 | 1 | 1 | 31 | 0.7 | 0
Cc1cc(C(=O)CN2C(=O)NC3(CCCc4ccccc43)C2=O)c(C)n1Cc1ccco1 (stereo not given) | 0.7 | 1 | 74* | 0.3 | 27
CCC(C)(C)C1CCC(=NNC(=O)c2ccoc2C)CC1 (stereo not given) | 0.9 | 0.9 | 8 | 0.9 | 7
Nc1c(C(=O)NC23CC4CC(CC(C4)C2)C3)sc2nc3c(c(C(F)(F)F)c12)CCC3 | 1.1 | 0.9 | -3 | 1 | -6
Cc1ccc(N/C=C(/C#N)c2ccsc2)cc1 | 0.4 | 0.9 | 33 | 0.7 | 64*
O=C(C1CCN(c2ccc(N3CCOCC3)nn2)CC1)N1CCN(c2ccc(F)cc2)CC1 | 1 | 1.4 | 4 | 1 | 1
CCC(C)[C@H](NC(=O)NCc1cccc(OC)c1)C(=O)O (stereo not given in full) | 1 | 1 | 3 | 1 | 3
COc1ccc(Cl)cc1NC(=O)COC(=O)CCNC(C)=O | 0.8 | 1.2 | -94 | 1.9 | 18
COC(=O)c1ccc(OC)c(CSc2nnc(COc3ccc(Cl)cc3)o2)c1 | 0.2 | 0.8 | 88* | 0.1 | 76*
O=S1(=O)C=C(Sc2nc3cc(Cl)ccc3o2)c2ccccc21 | 0.3 | 1 | 6 | 0.9 | 66*
Cc1nnc(OCc2nc3ccccc3n2C)c2ccccc12 | 0.6 | 1 | 59* | 0.4 | 38
Cc1cc(C)c(O)c(-c2cc(C(=O)NCc3ccccc3)[nH]n2)c1 | 1 | 1.1 | 29 | 0.7 | 2
O=C(CC(=O)NC1CCCCC1)N/N=C/c1cccc2ccccc12 | 0.9 | 0.9 | -2 | 1 | 6
O=C(CSc1cn(CCNC(=O)c2cccs2)c2ccccc12)NC1CCCCC1 | 0.4 | 1 | 92* | 0.1 | 59*
CC(c1cccnc1)N(C(=O)Nc1ccccc1)C1CCCCC1 (stereo not given) | 0.9 | 0.9 | 11 | 0.9 | 11
